The nature of experiment [1]: qHTS profiling for inhibitors of Plasmodium falciparum (3D7) proliferation (AID 743322).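 Note: infected erythrocytes exposed to compound for 72 h before lysis; 100% = DMSO vehicle wells and 0% = 0.29 µM artemisinin.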 The following applies: P. falciparum 3D7 proliferation; at 28.7 µM (top of the series). The method, boiled down:
(§1)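 Parasite DNA was quantified by SYBR Green I fluorescence (ex 485, em 535 nm) after overnight lysis in saponin/Triton buffer at room temperature. Cultures at 0.3% parasitemia and 2.5% hematocrit were first exposed to compound for 72 h at 37 C; signals were normalised to artemisinin (0.29 uM) and vehicle wells.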
On the technique in general: qHTS replaces the single test concentration by a dilution series.

Experiment [2] is described as follows: qHTS profiling for inhibitors of Plasmodium falciparum (DD2) proliferation (AID 743323). The following applies: lower = more inhibition; at 28.7 µM (top of the series). The method, boiled down: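 SYBR Green fluorescence (ex 485, em 535 nm) of lysed cultures gives parasite DNA content; wells normalized to artemisinin (0.29 uM) and DMSO controls. Infected red cells: 0.3% parasitemia, 2.5% hematocrit, 72 h, 37 C.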

The nature of experiment [3]: qHTS profiling for inhibitors of Plasmodium falciparum (HB3) proliferation (AID 743324).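 Note: 100% = DMSO vehicle wells and 0% = artemisinin-treated control wells.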 The following applies: Plasmodium falciparum HB3 blood-stage proliferation; at 28.7 µM (top of the series). The method, boiled down:
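SYBR Green fluorescence (485 ex/535 em) of lysed cultures, incubated overnight at room temperature in the dark, quantifies parasite DNA. Infected erythrocytes at 0.3% parasitemia and 2.5% hematocrit were exposed 72 h; values normalized to DMSO and 0.29 uM artemisinin controls.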

A short description of experiment [4]: qHTS profiling of the MIPE4 collection as inhibitors of Plasmodium falciparum (DD2) proliferation (Rep 2) (AID 743346). The following applies: P. falciparum Dd2 in erythrocytes, SYBR Green DNA, 72 h; at 28.5 µM (top of the series) unless noted. The method, boiled down: as §1
Experiment [5] can be described thus: qHTS profiling of the MIPE4 collection as inhibitors of Plasmodium falciparum (HB3) proliferation (AID 743347).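 Note: plate controls were DMSO vehicle wells for no effect and artemisinin wells for full effect.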 The following applies: P. falciparum HB3 in erythrocytes, SYBR Green DNA, 72 h; at 28.5 µM (top of the series) unless noted. The method, boiled down:
as §1

The nature of experiment [6]: High-throughput drug toxicity screening in the BPDCN cell line Gen2.2 (AID 1224824).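 Note: cells exposed to compounds for 48 h before reading.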 The following applies: Gen2.2 BPDCN cells; at 45.8 µM (top of the series) unless noted. In a few lines:
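Gen2.2 cells, 500 per well in phenol red-free RPMI with 10% FBS, exposed to compounds 48 h at 37 C, 5% CO2; viability by CellTiter-Glo luminescence. Percent activity scaled to DMSO (100%) and 9.2 uM bortezomib final (0%).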

Experiment [7] is described as follows: High-throughput drug toxicity screening in the BPDCN cell line Cal-1 (AID 1224825). The following applies: Cal-1 BPDCN cell viability, qHTS; at 45.8 µM (top of the series) unless noted. In a few lines:
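Viability of the BPDCN line Cal-1 is measured as ATP-based luminescence (CellTiter-Glo) following 48 h incubation with compounds. Percent activity uses DMSO-treated wells as 100% and 9.2 uM bortezomib as 0%.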

Experiment [8] can be described thus: qHTS profiling of the MIPE4 collection as inhibitors of Plasmodium falciparum (DD2) proliferation (AID 743345). The following applies: P. falciparum Dd2 in erythrocytes, SYBR Green DNA, 72 h; at 28.5 µM (top of the series) unless noted. The method, boiled down:
as §1

The nature of experiment [9]: qHTS profiling of the MIPE4 collection as inhibitors of Plasmodium falciparum (3D7) proliferation (AID 743344).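 Note: scaled between DMSO vehicle wells and 0.29 µM artemisinin as full inhibition.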 The following applies: P. falciparum 3D7 in erythrocytes, SYBR Green DNA fluorescence, 72 h; at 28.5 µM (top of the series) unless noted. In a few lines:
as §1

As to `C[C@@H](Oc1cc(-c2cnn(C3CCNCC3)c2)cnc1N)c1c(Cl)ccc(F)c1Cl`, the remaining parasite growth % (stronger effect = lower value) in experiment [1] is -1.04%. The activity, percent of control in experiment [2] stood at 1.46%. In [3], the remaining proliferation (% of control), lower = more inhibition is -2.16%. Further, the parasite growth, % of control (lower = inhibition) in experiment [4] was determined as 10.7%. The compound also yielded a growth, % of control in [5] of 2.36%. Besides, the cell viability, % of control (lower = more cytotoxic) in experiment [6] was found to be 13.2%. For the same compound, the viability (% of control) in experiment [7] was found to be 3.63%.
For `Nc1cc(C(F)(F)F)c(-c2cc(N3CCOCC3)nc(N3CCOCC3)n2)cn1`, in experiment [1], the remaining parasite growth % (stronger effect = lower value) turned out to be 90.8%. Moreover, in experiment [2], the activity, percent of control worked out at 69.9%. Further, the remaining proliferation (% of control), lower = more inhibition in experiment [3] was determined as 58.8%. The compound also registered a parasite growth remaining, % of DMSO control (lower = more inhibition) in experiment [8] of 94%. Besides, the parasite growth, % of control (lower = inhibition) in experiment [4] is 41.5%. The same compound yielded a growth, % of control in experiment [5] of 18.9%. The cell viability, % of control (lower = more cytotoxic) in [6] amounted to 9.37%. In experiment [7], the viability (% of control) amounted to 11.1%.
Take `c1ccc2c(CCNc3ccc(Nc4ccncc4)cc3)c[nH]c2c1`: the remaining parasite growth % (stronger effect = lower value) in [1] came out at 1.57%. In experiment [2], the activity, percent of control was found to be 6.37%. Also, the parasite growth, % of DMSO control in [9] amounted to 11.1%. Also, in experiment [8], the parasite growth remaining, % of DMSO control (lower = more inhibition) was 10.6%. In experiment [4], the parasite growth, % of control (lower = inhibition) stood at 6.39%. The growth, % of control in experiment [5] was found to be 5.7%. Further, the cell viability, % of control (lower = more cytotoxic) in experiment [6] amounted to 5.37%. For the same compound, the viability (% of control) in experiment [7] stood at 3.61%.
Regarding `O=C(C=Cc1cccc(S(=O)(=O)Nc2ccccc2)c1)NO`, in [1], the remaining parasite growth % (stronger effect = lower value) was determined as 0.201%. In addition, the activity, percent of control in [2] was 0.981%. For the same compound, the remaining proliferation (% of control), lower = more inhibition in experiment [3] is 0.6%. For the same compound, in [9], the parasite growth, % of DMSO control stood at 4.9% [at 57.5 µM]. Further, in [8], the parasite growth remaining, % of DMSO control (lower = more inhibition) came out at 6.53% [at 57.5 µM]. Besides, the growth, % of control in experiment [5] was 8.45% [at 57.5 µM]. The cell viability, % of control (lower = more cytotoxic) in experiment [6] came to 8.69% [at 92.2 µM]. For the same compound, the viability (% of control) in [7] came out at 3.98% [at 92.2 µM].
For the compound `CCOc1cc2ncc(C#N)c(Nc3ccc(F)c(Cl)c3)c2cc1NC(=O)C=CCN(C)C`, the remaining parasite growth % (stronger effect = lower value) in [1] is -0.461%. Also, in experiment [2], the activity, percent of control stood at 3.39%. For the same compound, the remaining proliferation (% of control), lower = more inhibition in [3] stood at 0.199%. In experiment [9], the parasite growth, % of DMSO control was found to be 8.27%. The compound further had a growth, % of control in experiment [5] of 4.45%. Further, the cell viability, % of control (lower = more cytotoxic) in [6] was 17.3%. Further, the viability (% of control) in experiment [7] came to 9.88%.
`CNc1nccc(-c2cccnc2Oc2cc(C(=O)Nc3cccc(C(F)(F)F)c3)ccc2C)n1`: in [1], the remaining parasite growth % (stronger effect = lower value) stood at 5.98%. In addition, in experiment [2], the activity, percent of control amounted to 13.8%. Further, the remaining proliferation (% of control), lower = more inhibition in experiment [3] is 3.23%. The compound further yielded a parasite growth remaining, % of DMSO control (lower = more inhibition) in [8] of 31.1%. The parasite growth, % of control (lower = inhibition) in [4] was found to be 19.8%. In experiment [5], this compound yielded a growth, % of control of 7.15%. Moreover, the cell viability, % of control (lower = more cytotoxic) in experiment [6] was determined as 13%. Besides, the viability (% of control) in [7] came out at 15.7%.
For the compound `Cc1cc(Nc2cc(N3CCN(C)CC3)nc(Sc3ccc(NC(=O)C4CC4)cc3)n2)n[nH]1`, the remaining parasite growth % (stronger effect = lower value) in experiment [1] was 39.3%. The activity, percent of control in experiment [2] worked out at 68.3%. This compound gave a parasite growth, % of DMSO control in experiment [9] of 11.5%. This compound yielded a parasite growth remaining, % of DMSO control (lower = more inhibition) in [8] of 16%. Also, in [6], the cell viability, % of control (lower = more cytotoxic) amounted to 36.4%. Besides, the viability (% of control) in experiment [7] came out at 12.3%.
On to `O=C(O)[C@H](Cc1c[nH]c2ccccc12)N1C(=O)c2ccccc2C1=O`, for which, in [1], the remaining parasite growth % (stronger effect = lower value) was determined as 105%. Also, in experiment [2], the activity, percent of control turned out to be 104%. In experiment [9], this compound displayed a parasite growth, % of DMSO control of 99.6% [at 57.5 µM]. In [8], this compound returned a parasite growth remaining, % of DMSO control (lower = more inhibition) of 98.7% [at 57.5 µM]. The same compound had a parasite growth, % of control (lower = inhibition) in [4] of 77% [at 57.5 µM]. Further, the growth, % of control in experiment [5] was 106% [at 57.5 µM]. The cell viability, % of control (lower = more cytotoxic) in [6] stood at 151% [at 92.2 µM]. The viability (% of control) in experiment [7] is 104% [at 92.2 µM].
Take `C=C1C(=CC=C2CCCC3(C)[C@@H]([C@H](C)C=CC=CC(O)(CC)CC)CC[C@@H]23)C[C@@H](O)C[C@@H]1O` (stereo partly drawn): the remaining parasite growth % (stronger effect = lower value) in experiment [1] was 65.1%. For the same compound, the activity, percent of control in experiment [2] worked out at 71.5%. In experiment [3], the remaining proliferation (% of control), lower = more inhibition came to 20.6%. Besides, in [9], the parasite growth, % of DMSO control is 17.5%. This compound also yielded a parasite growth remaining, % of DMSO control (lower = more inhibition) in experiment [8] of 83.6%. Further, in experiment [5], the growth, % of control is 15%. The cell viability, % of control (lower = more cytotoxic) in experiment [6] stood at 17.9%. Moreover, in [7], the viability (% of control) worked out at 6.44%.
